# Measurements: PubChem BioAssay (Tox21)
# “And” between values parts separate entries of the source, which are not always exact repeats. Equal values may be shown once. Results filed as inconclusive are left out. Where a call stands in place of a potency, no number is given. The source made the active and inactive calls. Calls follow the shape of the dose curve; as a rule, active = well fitted cell-killing curve with a large enough effect in the repeat runs; inconclusive = weak or mixed curves, or effect the other way; inactive = no such curve, though single readings can be large or run the other way.
# Experiment: qHTS assay to identify small molecule agonists of the vitamin D receptor (VDR) signaling pathway - cell viability counter screen (AID 743224); also: nearly all actives have a fitted effect of over 50% in size
# Settings: VDR-bla HEK293T viability, CellTiter-Glo luminescence, 16 h; series mostly up to 62.6 µM; activity change, negative = cytotoxicity: at the top concentration
# From the text: U.S. Tox21 Program National Center for Advancing Translational Sciences [NCATS] NIH Chemical Genomics Center [NCGC] U.S. Environmental Protection Agency [EPA] National Institutes of Environmental Health Sciences [NIEHS] National Toxicology Program [NTP] U.S. Food and Drug Administration [FDA] Tox21 Assay Overview: The vitamin D receptor (VDR), a member of nuclear hormone receptor superfamily, plays a critical role in calcium homeostasis and bone metabolism. It is also involved in cell differentiation and growth, and thrombogenicity. […] The cytotoxicity of the Tox21 compound library against the VDR-bla cell line was tested in parallel by measuring the cell viability using CellTiter-Glo assay (Promega, Madison, WI) in the same wells.
# Tox21 Assay Protocol Summary: VDR-bla cells were dispensed at 2,000 cells/6 uL/well into black wall/clear-bottom 1536-well plates using a Multidrop Combi (Thermo Fisher Scientific, Waltham, MA) dispenser. After the assay plates were incubated at a 37C and 5% CO2 for 4 h, 23 nL of compounds dissolved in DMSO, positive controls or DMSO only was transferred to the assay plate by a Pintool station (Kalypsys, San Diego, CA). The plates were incubated at 37C and 5% CO2 for 16 h. After 1 uL of LiveBLAzerTM B/G FRET substrate was added using a Bioraptr Flying Reagent Dispenser (FRD) workstation (Beckman Coulter, Indianapolis, IN, USA), the plates were incubated at room temperature for 2 h, and fluorescence intensity was measured by an Envision plate reader (PerkinElmer, Shelton, CT). For cell viability readout that measures cytotoxicity, 3 ul/well of CellTiter-Glo reagent was added into the assay plates using a FRD. After 30 min incubation at room temperature, the luminescence intensity in the plates was measured using a ViewLux (PerkinElmer) plate reader.
# Potency is read from the fitted curve at half-maximal effect.
SMILES,Potency,"activity change, negative = cytotoxicity"
Cc1cc(C)c(O)c(C)c1,inactive,
CC(=O)Nc1ccc(CC(=O)O)cc1,inactive,
COCN(COC)c1nc(N(COC)COC)nc(N(COC)COC)n1,inactive,
O=C1CCCCCCCCCCC1,inactive,
CCCOCC(C)O (stereo not given),inactive,
COc1ccc([C@@H]2CC(=O)c3c(O)cc(O[C@@H]4O[C@H](CO[C@@H]5O[C@@H](C)[C@H](O)[C@@H](O)[C@H]5O)[C@@H](O)[C@H](O)[C@H]4O)cc3O2)cc1OC,,-7.13% (inactive)
OCCOCCOCCOCCOCCO,inactive,
CC(=O)OC/C=C(\C)CCC=C(C)C,inactive,
O=C(O)C1=NN(c2ccc(S(=O)(=O)O)cc2)C(=O)C1,inactive,
CCCCCCCCCCCCCC(=O)O,inactive,
CC(C)(C)NC[C@H](O)COc1nsnc1N1CCOCC1,inactive,
O=c1n(CCCN2CCN(c3cccc(Cl)c3)CC2)nc2ccccn12,,-3.59% (inactive)
O=[N+]([O-])c1ccccc1C(F)(F)F,inactive,
Cc1ccc(C(C)C)cc1,inactive,
Nc1cccc(N)n1,inactive,
Oc1ccc(Cc2ccccc2O)cc1,inactive,
CC1=CC(=O)CC(C)(C)C1,inactive,
N[C@@H](Cc1cc(I)c(Oc2ccc(O)c(I)c2)c(I)c1)C(=O)O,inactive,
O=C1OC(=O)c2c(Cl)c(Cl)c(Cl)c(Cl)c21,,-1.67% [at 81.1 µM] (inactive)
CCCCCCCCCCCC(=O)N(C)CC(=O)O,inactive,

SMILES,Potency,"activity change, negative = cytotoxicity"
c1cnc2c(c1)ccc1cccnc12,1.97 µM (active) and 2.75 µM (active) and 436 nM (active),
CC(C=O)Cc1ccc(C(C)(C)C)cc1 (stereo not given),inactive,
COc1cc(NC(=O)CC(C)=O)c(OC)cc1Cl,inactive,
CC(O)CNCC(C)O (stereo not given),inactive,
Brc1ccc(Oc2ccc(Br)cc2)cc1,inactive,
CC/C(C)=N/O,inactive,
O=C(NCC1CCCCN1)c1cc(OCC(F)(F)F)ccc1OCC(F)(F)F (stereo not given),,7.68% (inactive)
Cc1cc(C)cc(O)c1,inactive,
CC(=O)C(C)C,inactive,
Cc1nnc(NS(=O)(=O)c2ccc(N)cc2)s1,inactive,
C=CC(C)(C)C,inactive,
C=C(CC(=O)O)C(=O)O,inactive,
CC/C=C(\C(=O)N[C@@H]1C(=O)N2C(C(=O)OCOC(=O)C(C)(C)C)=C(COC(N)=O)CS[C@H]12)c1csc(N)n1,inactive,
CC(=O)OC[C@H]1O[C@@](COC(C)=O)(O[C@H]2O[C@H](COC(C)=O)[C@@H](OC(C)=O)[C@H](OC(C)=O)[C@H]2OC(C)=O)[C@@H](OC(C)=O)[C@@H]1OC(C)=O,inactive,
COc1c2ccoc2cc2oc(=O)ccc12,inactive,
COC(=O)/C=C\C(=O)OC,inactive,
NC(N)=S,inactive,
COc1ccc(N)c(OC)c1,,23.3% (inactive)
CO[Si](CCCNCCN)(OC)OC,,-21.4% [at 81.1 µM] (inactive)
O=c1c(O)c(-c2ccc(O)c(O)c2)oc2cc(O)cc(O)c12,inactive,
